Source: PubChem BioAssay
HP1b binding inh = HP1-beta chromodomain-methylated histone interaction inhibition | P83916 | AlphaScreen HP1-beta / biotin-H3K9me3 peptide binding | Potency, µM (highest dose often 114 µM), for the others: top-dose activity change, negative = inhibition, most hits filed as inhibitors | 0.56% of 390,000 active; note: potency is the fitted concentration of half-maximal effect; nearly all actives have a fitted effect of over 70% in size
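Compound inhibition of the preformed complex between 50 nM HP1-beta and 50 nM biotinylated H3K9me3 peptide was read by AlphaScreen. Buffer was PBS pH 7.4 with 0.01% Tween-20. Incubations ran 30 min at room temperature, with 10 ug/mL donor/acceptor beads.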
BAZ2B block = inhibitors of human BAZ2B bromodomain. Q9UIF8. AlphaScreen BAZ2B-H3K14Ac peptide displacement. Potency, µM (titrated, usually from 114 µM), inactives show at the top dose activity change, negative = inhibition, hits mostly inhibitors. 4.4% of 360,000 active; note: potency is the fitted concentration of half-maximal effect; % is set by controls: 0 for no effect and ±100 for the full control effect; nearly all actives have a fitted effect of over 60% in size
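BAZ2B 50 nM plus b-H3(5-23)K14Ac 50 nM, PBS pH 7.4/0.01% Tween-20, 30 min RT; compound added (max 110 uM), 30 min RT; streptavidin donor/Ni-chelate acceptor beads 10 ug/mL final, 20 min dark; AlphaScreen read.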
CtBP-E1A blk = CtBP/E1A binding inhibition; AlphaScreen GST-E1A/His-CtBP binding, 1536-well; active compounds read low; activity change, % (test concentration not listed); 0.49% of 340,000 active; AID 651724; in the data active = activity change below about -65%; inconclusive = mostly about -30% to -63%; note: % is set by controls: 0 for no effect and ±100 for the full control effect
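Protein mix (5X: 125 nM each GST-E1A, His-CtBP) was incubated with pinned compound 2 h at 37 deg C in dark, in 50 mM Tris pH 8.0 buffer with 300 mM NaCl. Glutathione donor and nickel acceptor beads followed; AlphaScreen signal read after 1 h.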
TDP1 block = inhibitors of human tyrosyl-DNA phosphodiesterase TDP1; Q9NUW8; recombinant TDP1, AlphaScreen DNA substrate cleavage; Potency, µM (doses to about 130 µM), for the others: at the top dose activity change, negative = inhibition, usual class: inhibitors; 0.28% of 350,000 active; AID 485290; note: potency is the fitted concentration of half-maximal effect; % is set by controls: 0 for no effect and ±100 for the full control effect; nearly all actives have a fitted effect of over 40% in size
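AlphaScreen read-out: signal falls as enzyme removes the 3' tyrosine-FITC from a 5'-biotinylated DNA oligo (15 nM, 5 min, RT). Enzyme was E. coli-made recombinant Tdp1 at 1 nM, exposed to compound for 15 min beforehand; beads 10 ug/ml, 10 min.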
Six1-Eya2 inh = inhibitors of human Six1/Eya2 interaction | AlphaScreen GST-Six1/His-Eya2 binding, biochemical; active compounds read low | 0.56% of 360,000 active | AID 651725 | activity change, % (no concentration beside the values) | Q15475+O00167; in the data active = activity change below about -65%; inconclusive = mostly about -30% to -63%; note: % is set by controls: 0 for no effect and ±100 for the full control effect
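AlphaScreen with GST-Six1 and His-Eya2 (5X mix: 250 nM and 500 nM), glutathione donor and nickel acceptor beads; buffer 50 mM Tris pH 8.0, 300 mM NaCl, 1 mM TCEP; 1 h at 37 C in the dark.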
JMJD2A Tudor = JMJD2A Tudor domain (human) inhibition; O75164; AlphaScreen JMJD2A-Tudor / H3K4me3 peptide binding; AID 504339; 4.4% of 390,000 active; Potency, µM (highest dose often 114 µM), for the others: at the top dose activity change, negative = inhibition, actives largely listed as inhibitors; note: potency is the fitted concentration of half-maximal effect; % is set by controls: 0 for no effect and ±100 for the full control effect; nearly all actives have a fitted effect of over 50% in size
Active calls of the source: *; ? = inconclusive; · = no result shown; [ ] = another dose, or the depositor's remark. Rows were chosen to be rich in hits. Some 5.3% of all compounds tested hit in one or more screens of this group. Unless noted, calls come from the whole dose curve; as a rule, active = well fitted inhibition curve with a large enough effect; inconclusive = small, poorly fitted or top-dose-only effect; inactive = no such curve, though single readings can be large or run the other way.

SMILES	HP1b binding inh	BAZ2B block	CtBP-E1A blk	TDP1 block	Six1-Eya2 inh	JMJD2A Tudor
Cc1ccc(C2N(c3nccs3)C(=O)C3CCCN32)cc1 (stereo not drawn)	14%	?	-2	0%	-1	20µM*
Cc1ccc(C)c(Nc2nc3c(S(=O)(=O)c4ccc(C(C)C)cc4)nnn3c3ccsc23)c1	18%	79µM*	·	3%	·	-15%
CCOC(=O)CCc1c(C)nc(SCc2ccc(C(=O)O)cc2)c(C#N)c1C	43%	2%	-11	·	0	-5%
CCOC(=O)C1CCN(C(=O)CSc2ccccc2)CC1	?	2%	4	2%	2	50µM*
O=C(O)Cc1csc(NC(=O)CSc2cccc(C(=O)O)n2)n1	-18%	-39%	-1	·	19	89µM*
CCOC(=O)c1[nH]c(C)c(/C(O)=C2\C(=O)C(=O)N(CCCn3ccnc3)C2c2ccncc2)c1C (stereo not drawn)	21%	?	1	-3%	-2	35µM*
COc1ccc(-c2cnc(N)n2CC2CCCO2)cc1 (stereo not drawn)	-1%	6%	-29	15%	?	?
COc1ccc(-c2ccc(=O)n(CC(=O)Nc3ccc(N(C)C)cc3)n2)cc1	?	32µM*	·	9%	·	56µM*
COc1ccc(Nc2nc(-c3sc(C)nc3C)cs2)cc1	?	50µM*	·	·	0	?
CC(C)OC(=O)[C@@H]1CC[C@H](C)[C@@H](CCC[C@@H]2C[C@@H](O)C[C@H](CC#N)O2)O1	·	·	·	16%	·	·
CC(C)(C)NC(=O)c1cccc(NC(=O)c2ccc(NC(=O)c3ccco3)cc2)c1	4%	0%	-16	7%	-79*	-26%
Cc1ccc(NC2=C(NC(=O)c3ccccc3)C(=O)c3ccccc3C2=O)cc1Cl	45µM*	14µM*	0	9%	-66*	14µM*
CCOc1cc(/C=C2\SC(=S)N(C(C(=O)O)c3ccccc3)C2=O)ccc1O (stereo not drawn)	?	-20%	?	-3%	-27	-22%[11.4 µM]
COC(=O)c1sc(N2C(=O)C(=O)/C(=C(/O)c3ccc(C)cc3)C2c2ccco2)nc1C (stereo not drawn)	-15%	-31%	-8	·	4	63µM*
COc1ccc(/C=N/Nc2nnc(Cc3ccccc3)c(=O)[nH]2)cc1OC	21%	-5%	?	5%	-66*	6%
O=C(CN1C(=O)C2(SCC(=O)N2c2cccc(Cl)c2)c2ccccc21)NC1CCCCC1 (stereo not drawn)	25%	4%[57.1 µM]	·	4%	·	-16%
CCOCCCNCC(=O)N1CCN(S(=O)(=O)c2ccc(C)cc2)CC1	-38%	79µM*	6	-8%	7	4µM*
COc1cccc(CNC(=O)CCNS(=O)(=O)c2ccc3c(c2)CCCC(=O)N3)c1	33%	12%[57.1 µM]	·	5%	·	-14%
CCc1ccc(NC(=O)C2CCCN(S(=O)(=O)c3cccc4cccnc34)C2)cc1 (stereo not drawn)	-2%	-13%	·	1%	·	-15%
C=CCc1ccc(OCCN2CCc3ccccc3C2)c(OC)c1	?	50µM*	-3	-2%	-9	?
CC1=C(c2ccc(Cl)cc2)S(=O)(=O)NC1=NCCCN1CCN(c2cc(C)ccc2C)CC1	25%	-21%	·	9%	·	16µM*
COc1cccc(C(=O)N2CCN(Cc3ccco3)CC2)c1OC	?	-37%	3	-14%	6	?
CC(=O)c1ccc(NC(=O)CSc2nc(-c3cccc(F)c3)nc3c2c(=O)n(C)c(=O)n3C)cc1	1%[57 µM]	9%	·	5%	·	-10%
Oc1ccc(Cl)cc1N=Nc1ccccc1	-27%	32µM*	·	9%	-17	35µM*
Cc1ccc(NC(=O)C2CCCN(c3cnccn3)C2)cc1Cl (stereo not drawn)	20%	-35%	·	7%	·	-7%
SMILES	HP1b binding inh	BAZ2B block	CtBP-E1A blk	TDP1 block	Six1-Eya2 inh	JMJD2A Tudor
COc1cc(CN2CCN(Cc3ccc(C(F)(F)F)cc3)CC2)cc(OC)c1OC	?	18µM*	·	·	4	20µM*
CCc1ccc(NC(=O)C2CCCN(c3nn4cc(-c5ccc(OC)cc5)nc4s3)C2)cc1 (stereo not drawn)	-5%	0%	·	-5%	·	-11%
O=[N+]([O-])c1cccc(CN2CCN(c3ncccn3)CC2)c1	?	?	5	·	10	2.2µM*
Cc1ccc(-n2nc3c(N4CCC(C(=O)NCc5ccc(C)o5)CC4)nnc(C)c3c2C)cc1	42%	50µM*	-20	-14%	-10	45µM*
COc1ccccc1CCNC(=O)CCc1c(C)c2cc3c(C)coc3cc2oc1=O	36%	-11%	·	7%	·	-24%
COCCCNCC(=O)c1c(N)n(Cc2ccccc2)c(=O)n(C)c1=O	-16%	?	-6	-7%	5	79µM*
CCOC(=O)c1c(NC(=O)c2ccc(S(=O)(=O)N(C)C3CCCCC3)cc2)sc2c1CCN(C(C)C)C2	17%	7%	·	3%	·	-18%
CCOc1cc([N+](=O)[O-])cc(/C=N/NC(=O)c2c(-c3ccccc3)noc2C)c1O	20%	22µM*	-92*	4%[56.1 µM]	-91*	79µM*
COc1cccc(CNC(=O)Cn2c(=O)oc3cc(S(=O)(=O)N4CCCC4)ccc32)c1	9%	-1%	·	5%	·	-17%
CCc1nnc(NC(=O)c2nc(S(C)(=O)=O)ncc2Cl)s1	46%	-27%	·	10%	·	10µM*
COc1ccc(N2CCN(C(=O)C3Cc4ccccc4N3C(C)=O)CC2)cc1 (stereo not drawn)	13%	-17%	·	1%	·	-14%
COc1cccc(CNC(=O)CSc2ccc(-c3ccccn3)nn2)c1	21%	13µM*	-74*	11%	-65*	?
Cc1ccn2c(NC3CCCC3)c(-c3cccs3)nc2c1	-11%	?	-2	5%	0	10µM*
CCN1C(=O)/C(=C2\SC(=S)N(c3c(C)n(C)n(-c4ccccc4)c3=O)C2=O)c2ccccc21	16%	-1%	-1	-3%	6	-4%
CC(NC(=O)C1CCN(S(=O)(=O)c2cc([N+](=O)[O-])ccc2Cl)CC1)c1ccccc1 (stereo not drawn)	14%	-21%	-13	3%	-3	-5%
COc1ccc(S(=O)(=O)Nc2cccc(-c3ccc(N4CCCCCC4)nn3)c2)cc1F	11%[57 µM]	-8%	·	1%	·	-19%
COc1ccc(OCC(=O)Nc2cc(-c3nn4c(C)nnc4s3)ccc2C)cc1	44%	5%	-6	0%	6	-11%
CCOc1cc(/C=N/NC(=O)c2c(-c3ccccc3)noc2C)ccc1O	42%	7%	-4	1%	-16	-3%
